According to PubChem BioAssay AID1159580 (chemical genetic matrix, 2015):
Where “and” joins values, the source holds several entries; their conditions need not be identical. Equal entries are not always repeated. Hit rate of the full screen: of about 5,500 compounds, about 2,000 (36%) were called active. Another 18% or so got no clear call; they are omitted. Rule as the data show it: active = normalized growth mostly below about 0.91 (no sharp cut-off); inconclusive = no clear call, values can overlap the other calls; inactive = mostly above about 0.92. The list shows a part of the results.

Assay: chemical genetic growth profiling, strain panel (AID 1159580);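 also: tested at 20 µM; growth read once vehicle control cultures reached saturation at 30 °C; 1 = growth at the plate median or of vehicle wells; lower values mean less growth of the strain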
Details: S. cerevisiae deletion strains, growth OD

Measured: normalized growth

Nc1ccn(C2O[C@H](CO)[C@@H](O)[C@@H]2O)c(=O)n1 (stereo partly drawn)
inactive: locus YAL021C, strain ccr4, active compounds read low 0.997 | locus YAL026C, strain drs2, active compounds read low 0.974 | locus YAL030W, strain snc1, active compounds read low 0.999 | locus YBL061C, strain skt5, active compounds read low 1.01 | locus YBR009C, strain hhf1, active compounds read low 0.972 | locus YBR021W, strain FUR4, active compounds read low 1.02 | locus YBR023C, strain chs3, active compounds read low 1.02 | locus YBR171W, strain sec66, active compounds read low 0.994 | locus YBR229C, strain ROT2, active compounds read low 1.01 | locus YBR231C, strain swc5, active compounds read low 0.999 | locus YBR279W, strain paf1, active compounds read low 0.998 | locus YCL011C, strain gbp2, active compounds read low 1 | locus YCL016C, strain dcc1, active compounds read low 1.05 | locus YCL029C, strain bik1, active compounds read low 1 | locus YCL061C, strain MRC1, active compounds read low 1.01 | locus YCL069W, strain vba3, active compounds read low 0.979 | locus YCR088W, strain abp1, active compounds read low 0.986 | locus YDL005C, strain med2, active compounds read low 0.989 | locus YDL035C, strain GPR1, active compounds read low 1.03 | locus YDL040C, strain nat1, active compounds read low 0.984 | locus YDL074C, strain BRE1, active compounds read low 1.01 | locus YDL101C, strain DUN1, active compounds read low 1 | locus YDL185W, strain tfp1, active compounds read low 0.991 | locus YDL192W, strain arf1, active compounds read low 0.998 | locus YDR001C, strain nth1, active compounds read low 0.989 | locus YDR069C, strain doa4, active compounds read low 0.984 | locus YDR101C, strain arx1, active compounds read low 1.02 | locus YDR137W, strain rgp1, active compounds read low 1.01 | locus YDR159W, strain sac3, active compounds read low 0.961 | locus YDR162C, strain NBP2, active compounds read low 1.02 | locus YDR195W, strain ref2 0.997 | locus YDR297W, strain sur2, active compounds read low 0.986 | locus YDR318W, strain mcm21, active compounds read low 1 | locus YDR334W, strain swr1, active compounds read low 0.987 | locus YDR335W, strain msn5, active compounds read low 0.997 | locus YDR388W, active compounds read low 0.994 | locus YDR392W, strain spt3, active compounds read low 0.943 | locus YDR502C, strain sam2, active compounds read low 1.02 | locus YEL003W, strain gim4, active compounds read low 0.973 | locus YEL037C, strain rad23, active compounds read low 0.973 | locus YEL061C, strain CIN8 (second series), active compounds read low 0.976 | locus YEL061C, strain CIN8, active compounds read low 1.01 | locus YER015W, strain faa2, active compounds read low 1.01 | locus YER016W, strain bim1, active compounds read low 1.01 | locus YER110C, active compounds read low 1 | locus YER111C, strain swi4, active compounds read low 0.987 | locus YER155C, strain BEM2 (second series), active compounds read low 0.969 | locus YER155C, strain BEM2, active compounds read low 1.01 | locus YER167W, strain BCK2, active compounds read low 1.01 | locus YFR010W, strain ubp6, active compounds read low 0.976 | locus YGL078C, strain dbp3, active compounds read low 0.995 | locus YGL086W, strain mad1, active compounds read low 1 | locus YGL167C, strain pmr1, active compounds read low 1.01 | locus YGL173C, strain kem1, active compounds read low 1 | locus YGL227W, strain vid30, active compounds read low 0.995 | locus YGL240W, strain doc1, active compounds read low 1 | locus YGL248W, strain PDE1, active compounds read low 0.987 | locus YGL253W, strain hxk2, active compounds read low 1 | locus YGR135W, strain pre9, active compounds read low 0.983 | locus YGR252W, strain gcn5, active compounds read low 1 | locus YHR013C, strain ard1, active compounds read low 1.02 | locus YHR027C, strain rpn1, active compounds read low 0.996 | locus YHR030C, strain SLT2, active compounds read low 1.01 and 1.02 | locus YHR079C, strain IRE1 (second series), active compounds read low 0.996 | locus YHR079C, strain IRE1, active compounds read low 1.02 | locus YHR094C, strain hxt1, active compounds read low 0.996 | locus YHR129C, strain ARP1, active compounds read low 1.01 | locus YHR142W, strain chs7, active compounds read low 1.01 | locus YHR200W, strain rpn10, active compounds read low 1 | locus YIL066C, strain RNR3, active compounds read low 1.01 | locus YIL073C, strain SPO22, active compounds read low 1.01 | locus YIL125W, strain kgd1, active compounds read low 0.997 | locus YIR030C, strain dcg1, active compounds read low 1.01 | locus YJL092W, strain hpr5, active compounds read low 0.985 | locus YJL095W, strain BCK1 (second series), active compounds read low 1 | locus YJL095W, strain BCK1, active compounds read low 0.977 and 1.01 | locus YJL115W, strain asf1, active compounds read low 0.978 | locus YJL129C, strain trk1, active compounds read low 1.01 | locus YJL134W, strain LCB3, active compounds read low 1 | locus YJL154C, strain vps35, active compounds read low 0.981 | locus YJL164C, strain tpk1, active compounds read low 0.989 | locus YJL166W, strain qcr8, active compounds read low 1.02 | locus YJL168C, strain set2, active compounds read low 1 | locus YJL187C, strain SWE1 (second series), active compounds read low 0.997 | locus YJL187C, strain SWE1, active compounds read low 0.994 | locus YJR043C, strain POL32, active compounds read low 1.03 | locus YJR066W, strain TOR1, active compounds read low 0.99 | locus YJR075W, strain HOC1, active compounds read low 1.01
